# From the supplement of paper PMC6897291
# Counter-ions that a name gives are not always drawn.
# Columns and labels:
# U-2932 [1] = test: growth inhibition by drug alone (1 - RLU/untreated control) (fraction); higher = stronger inhibition; details: 177Lu-lilotomab satetraxetan 0 ug/ml
# Outline: (§1)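 With or without 18 h pretreatment by a radiolabelled anti-CD37 antibody conjugate (~600 MBq/mg; 0.5 µg/ml RIVA, 1 µg/ml U-2932), RIVA and U-2932 cells were washed and plated at 3,000 cells/well. Pre-printed compound doses were 10/100 nM for RIVA and 10/1,000 nM for U-2932. Growth inhibition uses RealTime-Glo RLU relative to the untreated no-drug wells. The calculation is 1 − RLU/mean of 48 such wells per plate, with reads daily from day 3 after 1 h at 37°C.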
# RIVA [2] = test: as above; details: 177Lu-lilotomab satetraxetan 0 ug/ml
# Outline: as §1
# U-2932 [3] = test: growth inhibition by drug plus 177Lu-lilotomab satetraxetan (1 - RLU/untreated control) (fraction); higher = stronger inhibition; details: 177Lu-lilotomab satetraxetan 1 ug/ml
# Outline: as §1
# RIVA [4] = test: as above; details: 177Lu-lilotomab satetraxetan 0.5 ug/ml
# Outline: as §1
Compound,"growth inhibition by drug alone (U-2932 [1]; 10 nM, time (day): 3)","growth inhibition by drug alone (U-2932 [1]; 10 nM, time (day): 4)","growth inhibition by drug alone (U-2932 [1]; 10 nM, time (day): 5)","growth inhibition by drug alone (U-2932 [1]; 10 nM, time (day): 6)","growth inhibition by drug alone (U-2932 [1]; 1000 nM, time (day): 3)","growth inhibition by drug alone (U-2932 [1]; 1000 nM, time (day): 4)","growth inhibition by drug alone (U-2932 [1]; 1000 nM, time (day): 5)","growth inhibition by drug alone (U-2932 [1]; 1000 nM, time (day): 6)","growth inhibition by drug alone (RIVA [2]; 10 nM, time (day): 3)","growth inhibition by drug alone (RIVA [2]; 10 nM, time (day): 4)","growth inhibition by drug alone (RIVA [2]; 10 nM, time (day): 5)","growth inhibition by drug alone (RIVA [2]; 10 nM, time (day): 6)","growth inhibition by drug alone (RIVA [2]; 100 nM, time (day): 3)","growth inhibition by drug alone (RIVA [2]; 100 nM, time (day): 4)","growth inhibition by drug alone (RIVA [2]; 100 nM, time (day): 5)","growth inhibition by drug alone (RIVA [2]; 100 nM, time (day): 6)","growth inhibition by drug plus 177Lu-lilotomab satetraxetan (U-2932 [3]; 10 nM, time (day): 3)","growth inhibition by drug plus 177Lu-lilotomab satetraxetan (U-2932 [3]; 10 nM, time (day): 4)","growth inhibition by drug plus 177Lu-lilotomab satetraxetan (U-2932 [3]; 10 nM, time (day): 5)","growth inhibition by drug plus 177Lu-lilotomab satetraxetan (U-2932 [3]; 10 nM, time (day): 6)","growth inhibition by drug plus 177Lu-lilotomab satetraxetan (U-2932 [3]; 1000 nM, time (day): 3)","growth inhibition by drug plus 177Lu-lilotomab satetraxetan (U-2932 [3]; 1000 nM, time (day): 4)","growth inhibition by drug plus 177Lu-lilotomab satetraxetan (U-2932 [3]; 1000 nM, time (day): 5)","growth inhibition by drug plus 177Lu-lilotomab satetraxetan (U-2932 [3]; 1000 nM, time (day): 6)","growth inhibition by drug plus 177Lu-lilotomab satetraxetan (RIVA [4]; 10 nM, time (day): 3)","growth inhibition by drug plus 177Lu-lilotomab satetraxetan (RIVA [4]; 10 nM, time (day): 4)","growth inhibition by drug plus 177Lu-lilotomab satetraxetan (RIVA [4]; 10 nM, time (day): 5)","growth inhibition by drug plus 177Lu-lilotomab satetraxetan (RIVA [4]; 10 nM, time (day): 6)","growth inhibition by drug plus 177Lu-lilotomab satetraxetan (RIVA [4]; 100 nM, time (day): 3)","growth inhibition by drug plus 177Lu-lilotomab satetraxetan (RIVA [4]; 100 nM, time (day): 4)","growth inhibition by drug plus 177Lu-lilotomab satetraxetan (RIVA [4]; 100 nM, time (day): 5)","growth inhibition by drug plus 177Lu-lilotomab satetraxetan (RIVA [4]; 100 nM, time (day): 6)"
CC(C)c1onc(-c2c(Cl)cccc2Cl)c1COc1ccc(/C=C/c2cccc(C(=O)O)c2)c(Cl)c1,0.0964,0.0881,0.0536,0.0511,-0.008,0.0242,-0.0241,-0.208,0.157,0.0681,0.0301,-0.185,0.0922,0.0619,0.0293,-0.0245,0.0329,0.0686,0.0726,0.0791,-0.0283,0.0526,0.0247,0.0113,0.473,0.542,0.562,0.583,0.522,0.552,0.554,0.538
CNC(=O)c1ccc(C)c(-n2c(C)cc(OCc3ccc(F)cc3F)c(Br)c2=O)c1,-0.0234,-0.0123,-0.0323,0.108,0.24,0.241,0.147,0.195,-0.177,-0.212,-0.219,-0.282,-0.0302,-0.0737,-0.127,-0.224,-0.0515,-0.0206,-0.0169,0.111,0.253,0.259,0.213,0.294,0.41,0.508,0.521,0.522,0.384,0.458,0.462,0.428
CN1CCN(c2ccc3nc(-c4c(N)c5c(F)cccc5[nH]c4=O)[nH]c3c2)CC1 [Dovitinib (TKI-258)],0.12,0.0504,-0.004,-0.0165,0.0669,-0.0112,-0.0673,-0.128,0.0921,0.0422,-0.0205,-0.168,-0.156,-0.0867,-0.188,-0.316,0.0639,0.0792,0.118,0.243,0.0496,0.031,0.0265,0.126,0.421,0.501,0.522,0.53,0.358,0.399,0.413,0.411
O=C(O[C@@H]1Cc2c(O)cc(O)cc2O[C@@H]1c1cc(O)c(O)c(O)c1)c1cc(O)c(O)c(O)c1 [(-)-Epigallocatechin gallate],0.0464,-0.0176,-0.149,-0.234,-0.0141,-0.0657,-0.154,-0.12,-0.0443,-0.156,-0.418,-0.714,-0.587,-0.43,-0.44,-0.545,-0.0356,0.00037,-0.03,-0.022,0.0188,0.036,0.0512,0.127,0.452,0.532,0.55,0.559,0.363,0.454,0.47,0.474
CN(NC(=O)CC(=O)NN(C)C(=S)c1ccccc1)C(=S)c1ccccc1 [Elesclomol],0.796,0.791,0.818,0.825,0.982,0.982,0.983,0.984,0.97,0.964,0.963,0.964,0.976,0.976,0.975,0.974,0.854,0.88,0.914,0.935,0.983,0.982,0.984,0.987,,,,,,,,
"Cc1c(C(=O)Nc2ccc(N3C[C@@H](C)O[C@@H](C)C3)nc2)cccc1-c1ccc(OC(F)(F)F)cc1 [LDE225 (NVP-LDE225, Erismodegib)]",0.0297,0.0258,-0.0417,-0.121,-0.0141,0.0478,0.023,-0.177,-0.0165,-0.00347,-0.0773,-0.419,-0.213,-0.137,-0.143,-0.258,0.00969,0.0196,0.033,0.15,-0.0204,0.153,0.159,0.189,0.366,0.504,0.517,0.547,0.384,0.483,0.482,0.47
CCc1c2c(nc3ccc(OC(=O)N4CCC(N5CCCCC5)CC4)cc13)-c1cc3c(c(=O)n1C2)COC(=O)[C@]3(O)CC [Irinotecan HCl Trihydrate (Campto)],-0.0148,-0.0323,-0.109,-0.0905,0.841,0.921,0.96,0.976,-0.0524,-0.159,-0.223,-0.511,-0.259,-0.163,-0.0382,0.00676,0.0165,0.04,0.0458,0.118,0.839,0.928,0.965,0.98,,,,,,,,
CN(c1ncccc1CNc1nc(Nc2ccc3c(c2)CC(=O)N3)ncc1C(F)(F)F)S(C)(=O)=O,0.161,0.0909,0.0358,-0.183,0.299,0.457,0.571,0.694,-0.0233,0.0431,-0.0513,-0.296,-0.0725,0.0108,0.00901,-0.0367,0.066,0.111,0.2,0.224,0.23,0.336,0.426,0.546,0.592,0.636,0.671,0.663,0.458,0.565,,
